High-throughput results as filed in PubChem.
Pf growth 48h: Primary qHTS for delayed death inhibitors of the malarial parasite plastid, 48 hour incubation; P. falciparum luciferase growth in erythrocytes, 48 h; Potency, µM (series often up to 28.7 µM), inactives show top-dose activity change, negative = inhibition, usual class: inhibitors; hit rate 5.9% among 310,000; note: potency is the fitted concentration of half-maximal effect; % is set by controls: 0 for no effect and ±100 for the full control effect
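A one-generation exposure of luciferase-tagged malaria parasites in RPMI 1640/Albumax erythrocyte culture, 37 C and 5% CO2. Inhibition is inferred from decreased luminescence after adding detection reagent.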
CHX counter: Cycloheximide Counterscreen for Small Molecule Inhibitors of Shiga Toxin | cell reporter, cycloheximide protein synthesis inhibition counterscreen | max response, % | hit rate 12% among 300,000 | AID 2314, 2010; in the data active = max response mostly above about 13%, no sharp cut-off; inactive = mostly below about 14%; note: read at 38.3 µM for the half of the compounds with a filed dose; 0% is about no effect
Shiga inhibitor: A qHTS for Small Molecule Inhibitors of Shiga Toxin. Vero cells, Shiga toxin protein synthesis inhibition reporter. hit rate 9.2% among 290,000. inhibition, % at 38.7 µM; in the data active = inhibition mostly above about 28%, no sharp cut-off; inactive = mostly below about 43%; note: 0% is about no effect
Marburg entry inh: qHTS for inhibitors of binding or entry into cells for Marburg Virus. AID 540276, 2011. hit rate 1.8% among 300,000. Marburg virus pseudotyped entry inhibition, cell reporter. Potency, µM (top dose mostly 37.8 µM), inactives show top-dose activity change, negative = inhibition, usual class: inhibitors; calls by dose curve; tested in HEK293 cells; note: potency is the fitted concentration of half-maximal effect; % is set by controls: 0 for no effect and ±100 for the full control effect
Pf growth 96h: Primary qHTS for delayed death inhibitors of the malarial parasite plastid, 96 hour incubation | AID 504834, 2011 | Potency, µM (highest dose often 28.7 µM), inactives show at the highest dose activity change, negative = inhibition, most hits filed as inhibitors | hit rate 6.9% among 320,000 | P. falciparum luciferase reporter growth, 96 h; note: potency is the fitted concentration of half-maximal effect; % is set by controls: 0 for no effect and ±100 for the full control effect
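Luminescence readout: decreased luciferase signal marks inhibited growth of reporter-expressing P. falciparum in infected red cells (2% hematocrit, 0.05% parasitemia final), exposed to compound two generations (96 h, 37 C, 5% CO2).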
LASV entry inh: qHTS for Inhibitors of binding or entry into cells for Lassa Virus; Potency, µM (doses to about 37.9 µM), inactives show at the highest dose activity change, negative = inhibition, usual class: inhibitors; Lassa virus pseudotype entry inhibition, cell reporter; hit rate 1.2% among 300,000; calls by dose curve; tested in HEK293 cells; note: potency is the fitted concentration of half-maximal effect; % is set by controls: 0 for no effect and ±100 for the full control effect; nearly all actives have a fitted effect of over 50% in size
* marks the source's active call; other numbers are inactive results; i = inactive; ? = inconclusive; / = no result shown; + = active, no number; [ ] = dose if it differs, or a comment. This is a sample that favours compounds with a hit; in the whole collection about 19% have one here. Unless noted, calls come from the whole dose curve; as a rule, active = well fitted inhibition curve with a large enough effect; inconclusive = small, poorly fitted or top-dose-only effect, or another doubt; inactive = no such curve, though single readings can be large or run the other way.

SMILES	Pf growth 48h	CHX counter	Shiga inhibitor	Marburg entry inh	Pf growth 96h	LASV entry inh
O=C(Nc1ccc(C(=O)N2CCOCC2)cc1)c1cccs1	-7%	18	51	3%[46.1 µM]	-19%	26%
Cc1ccccc1C(=O)Nc1ccc(S(=O)(=O)N2CCOCC2)cc1	-16%	-1	-3	3%	15%	?
O=S(=O)(Nc1cccc(-c2nc3cccnc3s2)c1)c1ccc2c(c1)CCCC2	18%	8	6	-3%	5%	0%
COc1ccc(NC(=S)N/N=C/c2cccn2Cc2ccccc2F)cc1	?	-5	-14	-20%[46.1 µM]	-6%	-9%
O=C(NN=C1CCCC1)c1ccn[nH]1	109%	56*	104*	?	?	?
Cc1cccc(C(=O)NC(=O)Nc2c(C)cc(C)nc2C)c1	311%	21*	58*	-5%[46.1 µM]	?	7%
CC(=O)Nc1cccc(CCc2nc3ccccc3[nH]2)c1	92%	23*	/	13%	?	-9%
CCOC(=O)c1sc(NC(=O)c2ccc3ncsc3c2)nc1C	-11%	25*	73*	/	18%	/
COC(=O)C1=C(C)NC2=C(C(=O)CC(C)(C)C2)C1c1cccc(C)n1 (stereo not drawn)	-17%	2	0	12%	?	-4%
C=CCCC(=O)N1CCC(n2nccc2NC(=O)CCCc2ccccc2)CC1	18%	13*	20	19%	0%	20%
CC(C)Cn1c(CN2CCN(C)C(CCO)C2)nc2ccccc21 (stereo not drawn)	-2%	2	-5	/	9.3µM*	/
CCCNC(=O)C(Cc1ccccc1F)NC(=O)c1ccccn1 (stereo not drawn)	21%	/	/	/	19%	/
CCOC(=O)N1CCN(Cc2nc(CC3CC3)no2)CC1	47%	27*	34*	?	-9%	16%[46.1 µM]
COC(=O)c1c2[n+](cc3cc(OC)c(OC)cc13)CCc1cc(OC)c(OC)cc1-2	/	/	/	-12%[46.1 µM]	/	-23%[46.1 µM]
CCCCCCNC(=O)Nc1ccccc1	1%	44*	61*	-16%	8%	10%
COc1ccccc1-c1cc(C(=O)Nc2c(C)nn(Cc3ccc(Cl)cc3)c2C)no1	/	/	/	10µM*	/	?
N#Cc1sc(NCc2cccc(Cl)c2)nc1Cl	/	20	35	?	-12%	?
Cc1ccccc1-n1c(SCC(=O)NCC2CCCO2)nc2c([nH]c3ccccc32)c1=O (stereo not drawn)	?	1	-21	?	-22%	?
O=c1c2ccccc2c(C=Nc2ccc(Cl)cn2)c(O)n1-c1cc(Cl)ccc1N1CCOCC1	6%	0	-5	-10%	?	-10%
Clc1ccc(-c2nnc(SCc3ccon3)o2)c(Cl)c1	138%	37*	61*	?	/	?
COc1ccc(/C=C2\CCCC3C2=NN(C(=O)c2scnc2C)C3c2ccc(OC)c(OC)c2)cc1OC (stereo not drawn)	?	8	23	?	/	5.2µM*
COC(=O)c1ccccc1NC(=O)c1cc(C)no1	?	-5	-5	/	5%	/
COc1ccccc1OC(C)C(=O)Nc1nc(-c2ccc(S(=O)(=O)N3CCOCC3)cc2)cs1 (stereo not drawn)	?	-2	-17	?	12µM*	?
CC(C)CC(=O)Nc1cccc(-c2csc(-c3ccccc3)n2)c1	?	39*	+	11%	6.6µM*	-25%
N#C/C(C(=O)c1ccccc1)=C1/CCCCCN1	145%	44*	94*	-6%[46.1 µM]	15%	-12%
SMILES	Pf growth 48h	CHX counter	Shiga inhibitor	Marburg entry inh	Pf growth 96h	LASV entry inh
CCOC(=O)Nc1ccc2ncn(C)c(=O)c2c1	/	10	25	/	-9%	/
CC1(C)Cc2c(c(=S)nc(-c3ccccc3)n2CCN2CCOCC2)CO1	-8%	-5	-3	-7%	15%	-1%
COc1ccc(-c2ccccc2)cc1NC(=O)c1cccs1	5%	1	-5	-10%	-12%	-9%
O=C1C(Cc2ccccc2)Nc2ncnc(N3CCCCC3)c2N1Cc1ccc(Cl)cc1 (stereo not drawn)	12µM*	/	/	/	12µM*	/
O=C(NCCc1c[nH]c2ccccc12)c1cc2sccc2n1Cc1ccccc1	/	-2	-4	-12%	0%	?
Cc1ccc(OCCCCNC2CCCC(C)C2C)c(C)c1 (stereo not drawn)	?	-3	-4	11µM*	?	?
CCOc1cc(NC(=S)NCc2ccccc2)c(OCC)cc1NC(=O)C(C)C	-28%	-1	-4	/	?	/
CO[C@H]1[C@H](O[C@H]2O[C@@H](C)[C@@H](O[C@@H]3C[C@](C)(O)[C@H](O)[C@H](C)O3)[C@@H](N(C)C)[C@@H]2O)[C@@H](CC=O)C[C@@H](C)[C@@H](O[C@H]2CC[C@H](N(C)C)[C@H](C)O2)/C=C\C=C/C[C@@H](C)OC(=O)C[C@H]1O	-7%[12.8 µM]	/	/	/	2µM*	/
O=C1CCN(c2ccccc2)N1	/	/	/	-1%[46.1 µM]	/	3%[46.1 µM]
O=C(CSc1ncccc1-c1nc2ccccc2[nH]1)Nc1ccc2c(c1)OCCO2	-4%	68*	92*	?	-25%	-3%
Cc1ccc(C(=O)Nc2ccc3cn[nH]c3c2)cc1S(=O)(=O)N1CCCCC1	-9%	38*	76*	?	/	?
COc1ccc(C2CC(=O)C=C(NCCC(C)C)C2)cc1 (stereo not drawn)	?	8	14	4%	-20%	-9%
Cc1ccc2sc(NC(=O)CSc3nc(C)cc(C)c3C#N)nc2c1	54%	47*	78*	?	i	?
CCc1cccc(C)c1NC(=O)CCOc1ccccc1	0%	-2	-1	-46%	-2%	3%
O=C(CSc1ncn(-c2ccccc2)n1)Nc1ccc2c(c1)OCCO2	8%	-3	14	-9%	16%	2%
COc1ccccc1NC(=O)c1cn(C)c(=O)c2cc(OC)c(OC)cc12	22%	7	-2	-15%	8.3µM*	?
Cc1cccc(C(=O)N2CCC(N3CCC(C(=O)N4CCOCC4)CC3)CC2)c1	7%	-2	-18	-10%	39%	-13%
COc1ccc2cc(/C=C/C(=O)N3CCN(CC(=O)N4CCCCCC4)CC3)ccc2c1	6.6µM*	37*	44*	?	?	?
CCCCN(CC)CCCNC(=O)c1cc2cc3ccc(OC)cc3nc2o1	?	-1	-7	?	3.7µM*	-4%
Cc1ccc(C(=O)Nc2ccc(O)cc2C(=O)O)cc1	-6%	-2	-6	1%	/	-5%
Cc1nn(CC(=O)Nc2ccc(N3CCOCC3)cc2)c(C)c1Cl	15%	8.8*	35	20%	-17%	9%
CCN(CC)c1ccc(/C=C(\C#N)C(N)=O)cc1	98%	29*	71	?	1%	?
CCc1ccccc1N(CC(=O)NCCc1ccccc1)C(=O)CCC(=O)Nc1ccccn1	?	-1	-13	-9%[46.1 µM]	?	/
COc1cccc(NC(=O)CCS(=O)(=O)c2cccs2)c1	87%	47*	78*	?	-20%	25%
